In PubChem BioAssay (NCATS):
Several values for one entry are separate records, joined by “and”; a condition that tells them apart may be missing. Equal values may be shown once. Results filed as inconclusive are left out. Where a call stands in place of a potency, no number is given. Some compounds were tested as several samples or in several runs, with calls that do not always agree. Activity calls are given as the source filed them. Calls come from the whole dose curve. Numbered stars: 1 amine (or outer) side, 2 acyl side, 3 side chain; on linkers, the order of the positions; unused ones are H or OH. Bridge positions count the residues as written; N and C are the ends. Square brackets hold non-standard residues; d marks the D form. Peptide text beside a SMILES is read from it. I, II: the chains in the order shown. Actinocin(9to1) = Cc1c2oc3c(C)ccc(C(=O)[*:1])c3nc-2c(C(=O)[*:2])c(N)c1=O; aThr = C[C@H](O)[C@H](N)C(=O)O; NMeV = CN[C@H](C(=O)O)C(C)C; Sar = CNCC(=O)O

Each compound was assayed against Cytochrome P450 1A2 (Homo sapiens) (UniProt P05177) (assay: p450-cyp1a2 (AID 410)). Conditions: recombinant CYP1A2, luciferin-ME demethylation, luminescence; series mostly up to 57 µM.
Chain of Cytochrome P450 1A2 (Homo sapiens) (P05177 whole entry, looked up): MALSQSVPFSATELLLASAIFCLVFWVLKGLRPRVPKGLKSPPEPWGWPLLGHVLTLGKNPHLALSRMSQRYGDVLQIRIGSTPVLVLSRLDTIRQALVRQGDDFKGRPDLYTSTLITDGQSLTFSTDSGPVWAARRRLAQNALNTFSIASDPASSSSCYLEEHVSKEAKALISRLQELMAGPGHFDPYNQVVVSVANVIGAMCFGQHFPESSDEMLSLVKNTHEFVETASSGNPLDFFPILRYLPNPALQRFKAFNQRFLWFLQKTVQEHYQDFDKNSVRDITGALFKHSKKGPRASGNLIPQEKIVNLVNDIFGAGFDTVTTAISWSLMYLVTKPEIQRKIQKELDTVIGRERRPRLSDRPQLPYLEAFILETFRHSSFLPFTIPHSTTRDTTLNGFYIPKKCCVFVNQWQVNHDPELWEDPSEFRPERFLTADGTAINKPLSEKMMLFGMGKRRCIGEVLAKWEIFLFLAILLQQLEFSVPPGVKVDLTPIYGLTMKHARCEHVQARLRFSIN
Method: The P450 gene superfamily is involved in metabolism and the clearance of xenobiotics. This assay used human CYP1A2 to measure the demethylation of luciferin 6' methyl ether (Luciferin-ME; Promega-Glo) to luciferin. The luciferin is then measured by luminescence after the addition of a luciferase detection regeant. Luciferin-ME concentration in the assay was equal to its Km for CYP1A2.
NCGC Assay Protocol Summary:
Two uL of enzyme and substrate mix (final concentrations: 20nM CYP1A2, 100uM Luciferin-ME, 100mM KPO4) were dispensed into a white, solid bottom 1536-well microtiter plate. 23nL of compound was transferred by a pin tool. The plate was incubated at room temperature for 10 min. Two uL of an NADPH regeneration solution (Promega supplied reagent) was dispensed and the reaction was allowed to continue for 60 min at room temperature. Then the reaction was stopped by reconstituted detection reagent. After another 20 min of incubation the plate was read on the ViewLux (Perkin Elmer) at 60 sec exposure and 2x2 binning. This protocol was carried out with Promega-Glo reagents and further information can be found at http://www.promega.com/tbs/tb325/tb325.pdf. Data were normalized to the to AC100 inhibition (57 uM furafylline).
Potency is the fitted concentration of half-maximal effect.

Compound | Potency
NCCNS(=O)(=O)c1cccc2cnccc12 | inactive
Cc1c2oc3c(C)ccc(C(=O)N[C@@H]4C(=O)N[C@@H](C(C)C)C(=O)N5CCC[C@@H]5C(=O)N(C)CC(=O)N(C)[C@@H](C(C)C)C(=O)O[C@H]4C)c3nc-2c(C(=O)N[C@@H]2C(=O)N[C@@H](C(C)C)C(=O)N3CCC[C@@H]3C(=O)N(C)CC(=O)N(C)[C@@H](C(C)C)C(=O)O[C@H]2C)c(N)c1=O (I: [aThr]V[dP][Sar][NMeV] / II: [aThr]V[dP][Sar][NMeV]; ester I:1-I:C, II:1-II:C; linker I:N-II:N via Actinocin(9to1)) | inactive
N#C/C(=C\c1ccc(O)c(O)c1)C(=O)Nc1ccccc1 | 2 µM (active) and 501 nM (active)
CC(C)NC[C@@H](O)COc1ccc(CCOCC2CC2)cc1 | 15.8 µM (active) and 12.6 µM (active) and inactive
CC(C)NC[C@H](O)c1ccc(NS(C)(=O)=O)cc1 | inactive
NS(=O)(=O)c1cccc2c1c([N+](=O)[O-])cc1[nH]c(=O)c(=O)[nH]c12 | inactive
COc1ccc2c(c1)c(CC(=O)N1CCOCC1)c(C)n2C(=O)c1ccc(Cl)cc1 | 12.6 µM (active) and 25.1 µM (active)
Cc1sc(N)c(C(=O)c2cccc(C(F)(F)F)c2)c1C | 15.8 µM (active)
Cc1nc2c(O)cccc2c(=O)[nH]1 | 15.8 µM (active)
O=C(NCCN1CCCCC1)c1ccc(I)cc1 | 25.1 µM (active)
C=C[C@@]1(C)CC(=O)[C@@]2(O)[C@@]3(C)[C@@H](O)CCC(C)(C)[C@@H]3[C@H](OC(=O)CCN(C)C)[C@H](OC(C)=O)[C@@]2(C)O1 | inactive
CC(=O)N[C@@H](C(=O)O)C(C)(C)SN=O | inactive
N[C@H](CCC(=O)NCC(=O)O)C(=O)O | inactive
N[C@H](C(=O)O)c1ccc(C(=O)O)c(O)c1 | inactive
C[N+]1(C)CCc2cc3c(cc2[C@@H]1[C@@H]1C(=O)Oc2c1ccc1c2OCO1)OCO3 | inactive and 1.26 µM (active)
CCCn1c(=O)c2[nH]c(-c3ccc(OCC(=O)Nc4ccc(C#N)cc4)cc3)nc2n(CCC)c1=O | 31.6 µM (active)
COc1[nH]c2ccc(F)cc2c1C(=O)OCC1CCN(CCNS(C)(=O)=O)CC1 | inactive
CC[C@]1(O)C[C@@H]2CN(CCc3c([nH]c4ccccc34)[C@](C(=O)OC)(c3cc4c(cc3OC)N(C=O)[C@H]3[C@@](O)(C(=O)OC)[C@H](C(=O)OC)[C@@]5(CC)C=CCN6CC[C@]43[C@H]65)C2)C1 | inactive
CC(C)[C@H](CO)Nc1nc(Nc2cc(N)cc(Cl)c2)c2ncn(C(C)C)c2n1 | 0.501 µM (active)
NC(N)=Nc1ccc(Cl)cc1 | inactive

Compound | Potency
COCCNC(=O)COc1ccc(OCCNC[C@@H](O)COc2ccccc2)cc1 | inactive
O=C(N/N=C\c1ccccc1O)c1ccccc1O | 0.794 µM (active)
CCS(=O)(=O)N(C)[C@@H]1c2cc(C#N)ccc2OC(C)(C)[C@H]1O | 20 µM (active) and inactive
O=C(NCCNC[C@@H](O)COc1ccc(O)cc1)N1CCOCC1 | inactive
O=C(O)c1cc(=O)c2ccc(Cl)cc2[nH]1 | inactive
C[C@H](NC[C@H](O)CP(=O)(O)CC1CCCCC1)c1ccc(Cl)c(Cl)c1 | 39.8 µM (active)
COc1cc2nc(N3CCN(C(=O)[C@H]4CCCO4)CC3)nc(N)c2cc1OC | inactive
Cc1ccccc1N=C(N)Nc1ccccc1C | inactive
N[C@](CC1c2ccccc2Oc2ccccc21)(C(=O)O)[C@@H]1C[C@@H]1C(=O)O | 31.6 µM (active)
Cc1ccc(S(=O)(=O)/C=C\C#N)cc1 | 3.98 µM (active)
N[C@@H](CO)C(=O)O | inactive
COc1cc(COc2cc(N)c(Cl)cc2C(=O)CCC2CCN(CCNS(C)(=O)=O)CC2)cc(OC)c1 | inactive
CN1CCN(C2=Cc3ccccc3Oc3ccc(Cl)cc32)CC1 | 20 µM (active)
Clc1cccc(C=NC=Nc2cccc(Cl)c2)c1 | 0.631 µM (active)
COC(=O)c1c(-c2cc(OC)c(OC)c(OC)c2)c2ccnc(OCc3ncccn3)c2c(=O)n1Cc1ccnc(C)c1 | inactive
CCCCCCN(CCCCCC)C(=O)Cc1c(-c2ccc(Cl)cc2)[nH]c2ccc(Cl)cc12 | 31.6 µM (active)
Oc1cc2c(cc1O)[C@H](c1ccccc1)CNCC2 | inactive
CSc1ccc2c(c1)[C@H](N1CCN(C)CC1)Cc1ccccc1S2 | 31.6 µM (active)
CC(C)C[C@H]1C(=O)N2CCC[C@@H]2[C@]2(O)O[C@](NC(=O)[C@@H]3C=C4c5cccc6[nH]c(Br)c(c56)C[C@H]4N(C)C3)(C(C)C)C(=O)N12 | inactive
COC(=O)Nc1ccc2[nH]cc(CCNC(C)=O)c2c1 | 0.316 µM (active)
